Reference: PubChem BioAssay AID1159580 (chemical genetic matrix, 2015)
Values joined by “and” are separate entries in the source; they are usually repeats but may differ in a detail not shown here. Equal values may be shown once. In all, about 5,500 compounds went through this assay and about 2,000 (36%) were called active. About 18% were inconclusive and are not listed. No stated cut-off is given here; in the data, active means normalized growth mostly below about 0.91 (no sharp cut-off); inconclusive means no clear call, values can overlap the other calls; inactive means mostly above about 0.92. Some of the results follow.

Experiment: chemical genetic growth profiling, strain panel (AID 1159580);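 further: tested at 20 µM; growth read once vehicle control cultures reached saturation at 30 °C; 1 = growth at the plate median or of vehicle wells; lower values mean less growth of the strain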
Conditions: S. cerevisiae deletion strains, growth OD

Measured: normalized growth

OC(CCN1CCCCC1)(c1ccccc1)C1CCCCC1 (stereo unspecified)
active: locus YER155C, strain BEM2, active compounds read low 0.791
inactive: locus YAL013W, strain DEP1, active compounds read low 1.01 | locus YAL021C, strain ccr4, active compounds read low 0.968 | locus YAL026C, strain drs2, active compounds read low 0.994 | locus YAL030W, strain snc1, active compounds read low 0.97 | locus YAL040C, strain CLN3, active compounds read low 1.06 | locus YBL061C, strain skt5, active compounds read low 0.979 | locus YBR009C, strain hhf1, active compounds read low 0.993 | locus YBR021W, strain FUR4, active compounds read low 0.998 | locus YBR023C, strain chs3, active compounds read low 0.977 | locus YBR171W, strain sec66, active compounds read low 0.974 | locus YBR229C, strain ROT2, active compounds read low 1.01 | locus YBR231C, strain swc5, active compounds read low 0.957 | locus YBR279W, strain paf1, active compounds read low 0.984 | locus YCL011C, strain gbp2, active compounds read low 0.978 | locus YCL016C, strain dcc1, active compounds read low 0.993 | locus YCL029C, strain bik1, active compounds read low 1 | locus YCL061C, strain MRC1 (second series), active compounds read low 0.981 | locus YCL061C, strain MRC1, active compounds read low 0.966 | locus YCL069W, strain vba3, active compounds read low 0.974 | locus YCR088W, strain abp1, active compounds read low 0.98 | locus YDL005C, strain med2, active compounds read low 0.972 | locus YDL035C, strain GPR1, active compounds read low 1.01 | locus YDL040C, strain nat1, active compounds read low 0.98 | locus YDL074C, strain BRE1, active compounds read low 0.999 | locus YDL101C, strain DUN1, active compounds read low 1.01 | locus YDL134C, strain PPH21, active compounds read low 1.01 | locus YDL185W, strain tfp1, active compounds read low 1 | locus YDL192W, strain arf1, active compounds read low 1.01 | locus YDR001C, strain nth1, active compounds read low 0.969 | locus YDR069C, strain doa4, active compounds read low 0.948 | locus YDR101C, strain arx1, active compounds read low 0.995 | locus YDR137W, strain rgp1, active compounds read low 1.02 | locus YDR150W, strain NUM1, active compounds read low 1.02 and 0.996 | locus YDR159W, strain sac3, active compounds read low 0.998 | locus YDR162C, strain NBP2, active compounds read low 1.01 | locus YDR195W, strain ref2 0.927 | locus YDR297W, strain sur2, active compounds read low 0.965 | locus YDR318W, strain mcm21, active compounds read low 0.991 | locus YDR334W, strain swr1, active compounds read low 0.975 | locus YDR335W, strain msn5, active compounds read low 0.975 | locus YDR363W, strain ESC2, active compounds read low 0.954 | locus YDR388W, active compounds read low 0.996 | locus YDR392W, strain spt3, active compounds read low 1.01 | locus YDR502C, strain sam2, active compounds read low 0.998 | locus YEL003W, strain gim4, active compounds read low 0.975 | locus YEL037C, strain rad23, active compounds read low 0.969 | locus YEL061C, strain CIN8 (second series), active compounds read low 0.974 | locus YEL061C, strain CIN8, active compounds read low 1.01 | locus YER002W, strain NOP16, active compounds read low 1.03 | locus YER015W, strain faa2, active compounds read low 0.976 | locus YER016W, strain bim1, active compounds read low 1 | locus YER110C, active compounds read low 1 | locus YER111C, strain swi4, active compounds read low 0.961 | locus YER155C, strain BEM2 (second series), active compounds read low 0.929 | locus YER167W, strain BCK2, active compounds read low 1.01 | locus YFR010W, strain ubp6, active compounds read low 0.975 | locus YGL078C, strain dbp3, active compounds read low 0.991 | locus YGL086W, strain mad1, active compounds read low 0.993 | locus YGL167C, strain pmr1, active compounds read low 0.961 | locus YGL173C, strain kem1, active compounds read low 0.934 | locus YGL227W, strain vid30, active compounds read low 0.982 | locus YGL240W, strain doc1, active compounds read low 0.961 | locus YGL248W, strain PDE1, active compounds read low 1.01 | locus YGL253W, strain hxk2, active compounds read low 0.97 | locus YGR078C, strain PAC10, active compounds read low 0.996 | locus YGR135W, strain pre9, active compounds read low 0.985 | locus YGR229C, strain SMI1, active compounds read low 1 and 0.945 | locus YGR252W, strain gcn5, active compounds read low 0.975 | locus YHR013C, strain ard1, active compounds read low 0.971 | locus YHR027C, strain rpn1, active compounds read low 0.988 | locus YHR030C, strain SLT2, active compounds read low 1.02 and 0.961 | locus YHR079C, strain IRE1 (second series), active compounds read low 0.992 | locus YHR079C, strain IRE1, active compounds read low 0.99 | locus YHR094C, strain hxt1, active compounds read low 1 | locus YHR129C, strain ARP1, active compounds read low 1.01 | locus YHR142W, strain chs7, active compounds read low 0.978 | locus YHR200W, strain rpn10, active compounds read low 1 | locus YIL066C, strain RNR3, active compounds read low 1.01 | locus YIL073C, strain SPO22, active compounds read low 1.05 | locus YIL125W, strain kgd1, active compounds read low 1 | locus YIR030C, strain dcg1, active compounds read low 0.999 | locus YJL092W, strain hpr5, active compounds read low 0.954 | locus YJL095W, strain BCK1 (second series), active compounds read low 0.971 | locus YJL095W, strain BCK1, active compounds read low 0.984 and 0.98 | locus YJL115W, strain asf1, active compounds read low 0.961 | locus YJL129C, strain trk1, active compounds read low 0.953 | locus YJL134W, strain LCB3, active compounds read low 1.01 | locus YJL154C, strain vps35, active compounds read low 0.971 | locus YJL164C, strain tpk1, active compounds read low 1.01 | locus YJL166W, strain qcr8, active compounds read low 0.925 | locus YJL168C, strain set2, active compounds read low 0.991 | locus YJL187C, strain SWE1 (second series), active compounds read low 1.01 | locus YJL187C, strain SWE1, active compounds read low 0.975 | locus YJR043C, strain POL32, active compounds read low 1.01 | locus YJR066W, strain TOR1, active compounds read low 0.93
